Screens from PubChem BioAssay.
In the library only some 2.3% were active in any assay of this set; here they are far more common.
Jurkat NFkB inh: lowers PMA/ionomycin-induced NF-kB signal in Jurkat cells; 0.53% of 330,000 active; AID 435003; inhibition, % at 4 µM; PMA/ionomycin-induced NF-kB luciferase reporter, luminescence; in the data active means inhibition above about 50%
aSyn 5UTR inh: 5' untranslated region of α-synuclein, MLPCN primary screen. inhibition, % (tested at 7.5 µM). AID 1813. alpha-synuclein 5'UTR reporter, inhibitor activity. 0.82% of 300,000 active; in the data active means inhibition above about 60%;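 further: H4 neuroglioblastoma cells stably carrying SNCA 5'UTR luciferase fusion; 0% = DMSO wells and 100% = positive control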
TAG inh: triacylglycerol accumulation inhibition; H9c2 cells, Nile Red lipid (TAG) fluorescence; cells loaded with 200 µM oleic acid; inhibition, % at 12.5 µM; 0.66% of 230,000 active; AID 651582;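 active means pattern-corrected inhibition of lipid staining of at least 50% with the nuclear-stain viability signal not falling by more than 50%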;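 further: 0% = DMSO wells and 100% = triacsin C control wells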
Gli-Sufu block: antagonists of Gli-Sufu signaling; Sufu-KO-LIGHT fibroblasts, Gli luciferase reporter luminescence; AID 588413; inhibition, % at 5 µM; 0.74% of 340,000 active;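 active means inhibition above about 55%, limit read from the data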;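 further: 0% = DMSO-treated cells and 100% = wells with medium but no cells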
Shn3 3UTR inh: reduces Shn3 3'UTR luciferase signal in osteoblasts. 0.52% of 360,000 active. inhibition, % at 12.5 µM. Clone20 osteoblast Shn3 3'UTR firefly luciferase, 24 h;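 active means mean inhibition of at least 75% with every replicate also reaching 75%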;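 further: 0% = median of neutral control wells and 100% = pilot-screen positive control compound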
697 NFkB inh: lowers PMA/ionomycin-induced NF-kB signal in 697 B cells; 697 B-cell NF-kB luciferase reporter, 16 h; inhibition, % at 4 µM; 0.33% of 330,000 active; AID 435022; in the data active means inhibition above about 35%
H9c2 TAG conf: triacylglycerol accumulation inhibition, confirmation; H9c2 lipid accumulation, Nile Red fluorescence; cells loaded with 200 µM oleic acid; inhibition, % at 12.5 µM; shares compounds with TAG inh; 71% of 990 active;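 active means mean inhibition across replicates of 40% or more; inactive means mean inhibition below 40%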;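 further: plate controls were DMSO only wells for no effect and Triacsin C treated wells for full effect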
The depositor's hits bear a star; . = not tested or not shown.

SMILES	Jurkat NFkB inh	aSyn 5UTR inh	TAG inh	Gli-Sufu block	Shn3 3UTR inh	697 NFkB inh	H9c2 TAG conf
O=C(NCCCCCCCN1CCCCCCC1)C(C1CCCCC1)C1CCCCC1	.	.	70*	14	-4	.	51*
COc1cc(OC)nc(Nc2nc(C(N)Cc3ccc(Cl)cc3)cs2)n1 (stereo not drawn)	.	.	58*	.	33	.	46*
Cc1cc(C)c2nc(-c3ccncc3)cc(C(=O)N3CCN(Cc4ccccc4Cl)CC3)c2c1	2	19	62*	16	11	-19	59*
O=[N+]([O-])c1ccc(Nc2nc(N3CCOCC3)nc(N3CCOCC3)n2)cc1	-7	4	53*	4	7	11	61*
O=C(NCC1CC1)c1onc(CSc2ccncc2)c1C(=O)NCC1CC1	19	-1	50*	29	1	5	32
Cc1cc(N)c(-n2cc3c(=O)n(C)c(=O)n(C)c3c2)cc1C	-43	-134	8	-7	-11	-21	.
CCCCc1cc(=O)oc2cc(OCC(=O)N[C@@H](Cc3ccccc3)C(=O)O)ccc12	9	14	.	3	75	11	.
COc1ccc(NC(=O)O[C@@H](C)[C@@H]2CN3CCc4c([nH]c5ccc(-c6ccc(OC)cc6)cc45)[C@@H]3C[C@@H]2N(C)C(=O)Nc2ccc(OC)cc2)cc1	.	.	72*	.	-7	.	72*
CC(C)(C)NCCC(O)c1cc(C(F)(F)F)nc2c(C(F)(F)F)cccc12 (stereo not drawn)	.	.	65*	20	14	.	63*
FC(F)(F)c1nc(-c2ccncc2)ncc1-c1nnnn1-c1ccccc1	11	6	-14	16	1	-27	.
CC1(C)CCCN(C(=O)c2ccc3c(c2NCCO)C(=O)c2ccccc2C3=O)C1	-23	16	.	4	2	-36	.
O=C1CCCC2=C1C1(CCCC1)N=C(Nc1nc3cc(-c4ccccc4)ccc3o1)N2	.	.	62*	.	28	.	71*
Cc1cc(C)n(-c2ccc(C(=O)Nc3ccc(C)c(S(=O)(=O)N(C)C)c3)cc2)n1	21	-15	.	6	34	-22	.
COCCn1cnc2c(c1=O)c1nc3ccccc3nc1n2/N=C/c1ccc(OC)c(OC)c1	8	-56	68*	0	16	14	88*
O=C(Nc1ccccc1)c1ccc(NCC2CCCO2)c(S(=O)(=O)N2CCOCC2)c1 (stereo not drawn)	-14	9	66*	1	-1	-4	46*
COc1cc2c(cc1NC(=O)Nc1cccc(C)c1)oc1ccccc12	-4	-23	51*	-8	6	10	33
Cc1nn(-c2ccccc2)c(C)c1/C=N/NC(=O)c1cc(C(C)(C)C)[nH]n1	-2	-3	12	-9	-10	4	.
Cc1cccc(C(=O)N[C@H](C(=O)Nc2ncc(C)s2)C(C)C)c1	5	-7	65*	-93	-10	-30	93*
Cc1ccc(C(=O)Nc2c(-c3ccc(Cl)cc3)[nH][nH]c2=O)cc1	.	.	.	.	-13	.	.
O=C(NCCOc1nc(N2CCCCC2)nc(N2CCOCC2)n1)Nc1ccccc1	-11	9	.	7	16	21	.
CCCCNC(=O)CCC(=O)NNc1nc2ccccc2c2nc(-c3ccccc3)nn12	5	0	.	-7	22	15	.
O=C(NCC(c1ccc(F)cc1)N1CCOCC1)c1ccc([N+](=O)[O-])o1 (stereo not drawn)	-12	.	51*	-11	-2	0	76*
Cc1nn2c(N3CCN(C)CC3)c3c(nc2c1-c1ccccc1)CCCC3	4	-31	58*	0	-2	-9	45*
COCCc1ccc(OCC(O)CNC(C)C)cc1 (stereo not drawn)	11	5	3	1	-13	10	.
COc1ccc(CCNC(=O)Cc2cc(OCc3ccccc3)c(OC)cc2[N+](=O)[O-])cc1OC	-24	21	63*	-9	-1	7	33
SMILES	Jurkat NFkB inh	aSyn 5UTR inh	TAG inh	Gli-Sufu block	Shn3 3UTR inh	697 NFkB inh	H9c2 TAG conf
CCOC(=O)N1CCC(N2Cc3cccc(C(=O)Nc4ccc(CC)cc4)c3C2=O)CC1	6	-14	70*	3	37	11	27
C[C@H](CO)N1C[C@H](C)[C@H](CN(C)S(=O)(=O)c2ccc(Cl)cc2)OCc2ccccc2-c2c(n(C)c3ccccc23)C1=O	.	.	51*	.	60	.	80*
NC(Cc1ccc(C(F)(F)F)cc1)c1csc(Nc2nncc3ccccc23)n1 (stereo not drawn)	.	.	52*	.	7	.	68*
Nc1c(-c2cccc(Cl)c2)cnc2c(-c3ccccc3)cnn12	-143	-243	.	-61	-100	-211	.
CCn1ncc(C2=NOC(C(=O)Nc3ccc(C)cc3)C2)c1C (stereo not drawn)	-2	-12	15	6	32	-41	.
COc1ccc(N(CC(=O)Nc2ccccc2OC)S(=O)(=O)c2ccc(NC(C)=O)cc2)cc1	43	-9	6	0	15	-50	.
O=c1[nH]cnc2c1sc1nc(-c3ccccc3)c3c(c12)CCCC3	-37	-12	-4	9	-44	-11	.
Cc1c(P(=S)(c2ccccc2)c2ccccc2)[n+]2ccccc2n1C/C=C/c1ccccc1	.	.	83*	.	-20	.	90*
CC1(C(=O)O)CCC(C(=O)Nc2ccccc2)C1(C)C (stereo not drawn)	-4	-6	15	1	5	-13	.
O=C(Cn1cnc([N+](=O)[O-])n1)c1ccccc1	-1	3	.	24	-8	2	.
CC1(C)CC(=O)C2=C(C1)NC(SCC(=O)Nc1ccccc1)=C(C#N)C21CCCCC1	11	-9	58*	-2	2	17	31
COc1cc(OC)c2c(-c3ccccc3)cc(=O)oc2c1C(CCN1CCCC(C)C1)c1ccc2c(c1)OCO2 (stereo not drawn)	-1	-5	69*	-21	-13	3	51*
COc1ccc(NC(=O)N(C)[C@H]2C[C@H]3c4[nH]c5ccc(-c6ccc7c(c6)OCO7)cc5c4CCN3C[C@H]2[C@H](C)O)cc1	.	.	60*	.	7	.	66*
CCCC1CCC(=NNS(=O)(=O)c2ccc(C)c([N+](=O)[O-])c2)CC1 (stereo not drawn)	0	-4	0	-9	2	-2	.
Cc1cccc(NC(=O)C(C)Sc2nc3ccccc3c(=O)n2CCCN2CCOCC2)c1 (stereo not drawn)	-31	.	53*	-3	7	-211	57*
COc1cc(C#Cc2c(-c3cncn3C)n(C)c3ccc(-c4cc(OC)c(OC)c(OC)c4)cc23)cc(OC)c1	5	.	61*	26	68	10	77*
Cc1ccc2[nH]c(-c3ccccc3)cc(=O)c2c1	25	89*	53*	-41	-20	-147	58*
